# A selection: hits, their analogues and other compounds. The true share with any hit is near 3.7%.
# HTT ATP protect: Huntington cell model cytoprotection by ATP luminescence | PC12 HTT-Q103 induced, cytoprotection, ATP luminescence, 40 h | Potency, µM (series often up to 56.4 µM), hits mostly activators | actives 0.14% (n = 230,000) | AID 1471; further: nearly all actives have a fitted effect of over 45% in size
#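 Cells were plated at 1500 per well in phenol red-free DMEM with 5% equine and 5% calf serum. Tebufenozide (100 nM final) and compounds were added, then ATPlite reagent, and luminescence was read.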
# Tau ThT inhib: inhibitors of human tau fibril formation, thioflavin T binding. P10636. recombinant tau K18 P301L, heparin-induced fibrillization, ThT fluorescence. Potency, µM (doses to about 57.4 µM), usual class: inhibitors. actives 2.1% (n = 270,000); further: nearly all actives have a fitted effect of over 55% in size
# Target sequence (P10636 561-689 P618L limits assumed): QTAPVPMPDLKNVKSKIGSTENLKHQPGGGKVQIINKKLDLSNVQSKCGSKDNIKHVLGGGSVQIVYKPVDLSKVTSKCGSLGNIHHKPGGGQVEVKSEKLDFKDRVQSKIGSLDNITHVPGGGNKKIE
#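 Fibril formation assay: tau K18 P301L at 15 uM with trace Alexa 594 label, heparin inducer 20 uM, pH 7 sodium acetate buffer, 37 C for 6 hr; endpoint ThT signal.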
# HTT aggregate: inhibitors of mutant huntingtin aggregate formation in PC12 cells; actives 1.1% (n = 220,000); PC12 HttQ103-GFP aggregates, Acumen cytometry, 40 h; Potency, µM (top dose mostly 46.1 µM), most hits filed as inhibitors; further: nearly all actives have a fitted effect of over 60% in size
#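 Compounds (qHTS titration) were added to PC12 cells expressing an ecdysone-driven HTT exon 1 Q103–GFP fusion after induction with 100 nM tebufenozide. Aggregate formation was measured as GFP objects in cell lysates.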
# Tau fibril FP: inhibitors of human tau fibril formation; K18 P301L tau heparin fibrillization, Alexa594 FP, 6 h; actives 0.39% (n = 280,000); Potency, µM (top dose mostly 57.7 µM), usual class: inhibitors; further: nearly all actives have a fitted effect of over 55% in size
#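 Compound effects on tau fibrillization are measured by Alexa 594 fluorescence polarization (ex 555, em 632 nm). K18 P301L tau is used at 15 uM with 0.24 uM labeled tracer, and 20 uM heparin induces aggregation over 6 hr at 37 C.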
# Tau fluor cs: counter-screen for tau fibril formation inhibitors. tau K18 P301L Alexa594 fluorescence, heparin fibrillization. Potency, µM (doses to about 57.7 µM). actives 0.93% (n = 280,000); further: nearly all actives have a fitted effect of over 55% in size
#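 Human tau K18 P301L (15 uM unlabeled, 0.24 uM Alexa 594-labeled) in 100 mM sodium acetate pH 7 with 20 uM heparin, 6 hr at 37 C. ThT 30 uM added, 1 hr ambient; Alexa 594 FP and total fluorescence read at 555/632 nm.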
# Numbers stand for hits; i = inactive; ? = inconclusive; nt = no result shown; [ ] = another dose, or the depositor's remark. The call rests on the fitted dose curve; in most records, active means well fitted curve in the direction sought with a large enough effect; inconclusive means small, poorly fitted or top-dose-only effect, or another doubt; inactive means no such curve, though single readings can be large; an effect the other way counts as inactive or inconclusive.
SMILES,HTT ATP protect,Tau ThT inhib,HTT aggregate,Tau fibril FP,Tau fluor cs
CC(/C=C/c1ccc(Cl)o1)=C\C(=O)O,i[0.074 µM],?,i,?,i
CC(=O)Nc1ccc(-c2csc(Nc3ccc(S(N)(=O)=O)cc3)n2)cc1,nt,?,i,i,i
COc1cc(OC)c(-c2c3cc(O)c(=O)cc-3oc3cc(O)c(O)cc23)cc1OC,i[10 µM],12.6µM,3.98µM,?,i
CC(C)COc1ccc(C(=O)Nc2cccc(-c3nc4ccccc4[nH]3)c2)cc1,nt,?,nt,20µM,7.9µM[quencher]
O=C(/C=C/c1ccc(-c2ccccc2)o1)c1ccccc1,i[1.9 µM],i,i,i,i
Cn1ncc(Oc2ccc([N+](=O)[O-])cc2)c(Cl)c1=O,i[10 µM],i,i[9.22 µM],i,i
NC(N)=NC(N)=Nc1ccc(C(=O)O)cc1,i[10 µM],nt,nt,nt,nt
Cc1ccc(S(=O)(=O)c2nnn3c2nc(NCc2cccs2)c2sccc23)cc1C,nt,i,nt,?,?
CCC(C=C[C@@H]1OC(=O)C=C[C@H]1C)=C[C@H](C)CC=CC(C)=C[C@@H](C)C(=O)[C@@H](C)[C@H](O)[C@@H](C)CC(C)=CC(=O)O,i[1.9 µM],i[2.31 µM],nt,i[2.34 µM],i[2.34 µM]
COC(=O)c1ccccc1S(=O)(=O)N1CCc2nc(COc3ccccc3)c3c(c2C1)CO[C@@H](C)C3,i[10 µM],i[11.5 µM],nt,i[11.6 µM],i[11.6 µM]
Cc1cc(C)c2c(=O)n(CC(=O)NC3CCCC3)sc2n1,i[10 µM],13µM,i[9.22 µM],14µM,i
CCOC(=O)N1CCN(S(=O)(=O)c2ccc([N+](=O)[O-])cc2)CC1,i,i,i,i,i
C=CCn1c(COc2ccccc2)nnc1SC(C)C(=O)N/N=C/c1cc(Cl)ccc1O (stereo not given),i,i,10µM,i,?
CC=CC1=C(C(=O)O)N2C(=O)[C@H](NC(=O)[C@H](N)c3ccc(O)cc3)[C@@H]2SC1,i,22µM,i,?,i
COc1ccc(Nc2ccc(OC)cc2)cc1,i[10 µM],10µM,i[9.22 µM],?,?
O=C(O)C1(C(=O)O)CCN(S(=O)(=O)c2ccccc2)CC1,i[10 µM],nt,nt,nt,nt
O=C1C(Nc2ccccc2)=C(N2CCCCC2)C(=O)c2ccccc21,i,18µM,?,?,i
COc1cc(-c2nc3ccccc3s2)ccc1O,i,?,i,i,?
O=C(c1cc([N+](=O)[O-])ccc1Cl)N1CCN(c2ccc([N+](=O)[O-])cc2)CC1,i[10 µM],i,i,i,i
Cc1cccc(NC(=O)c2c(NC(=O)c3ccccc3)sc3c2CCC3)c1,nt,i,nt,i,i
COc1ccc(Nc2c3c(nc4ccccc24)CCCC3)cc1OC,i,i,i,i,i
Cc1cccc(NC(=S)N=Nc2c(O)[nH]c3ccccc23)c1,nt,7.9µM,4µM,i,14µM[quencher]
CC(C)S(=O)(=O)c1csc(NC(=O)Nc2ccc(Cl)cc2)c1,i[10 µM],i,i[9.22 µM],?,16µM[quencher]
O=C(NCc1ccc2c(c1)OCO2)C1CCCN(S(=O)(=O)c2cccnc2)C1 (stereo not given),i[10 µM],i,32µM,i,i
CCOc1ccc2c(c1)c(=O)c(C(=O)c1ccc(CC)cc1)cn2CC(=O)Nc1cccc(Cl)c1,nt,i,nt,i,i
SMILES,HTT ATP protect,Tau ThT inhib,HTT aggregate,Tau fibril FP,Tau fluor cs
Cc1cc(C)cc(N=Cc2[nH]c3ccc(Br)c(Cl)c3c2O)c1,i[10 µM],?,i,i,?
CCS(=O)(=O)C1=NN2C(=N)/C(=C\c3ccc(SCc4ccco4)o3)C(=O)N=C2S1,i,14µM,i[9.22 µM],i,?
CC(=O)c1cc(O)c2ccccc2c1O,i[10 µM],28µM,i[9.22 µM],?,?
O=C1N=C(N2CCN(c3ccccc3)CC2)S/C1=C/c1cccs1,i[10 µM],?,i,i,i
O=C(Cc1ccc(Cl)cc1)Nc1ncc([N+](=O)[O-])s1,i,?,?,i,i
O=c1c(O)c(-c2ccccc2)oc2ccccc12,nt,i,nt,i,i
Clc1ccc(Nc2ccc(NCc3ccccc3)nn2)cc1,i[0.074 µM],?,i,i,13µM[quencher]
CC1(C)OC(c2ccccc2)=C/C(=C\C=N\NC(=O)c2ccncc2)O1,i[10 µM],11µM,i[9.22 µM],?,?
Cc1nc([N+](=O)[O-])c(Sc2nc3ccccc3n2C)n1Cc1ccccc1,i[10 µM],?,10µM,i,i
Cc1sc2ccccc2[n+]1CC(=O)O,i[10 µM],28µM,i[9.22 µM],32µM,i
COc1cc(OC)c(NC(=O)Nc2cccc(OCc3cc(=O)n4ccccc4n3)c2)cc1Cl,nt,?,nt,i,6.3µM[quencher]
Cc1ccoc1C(=O)NCCNc1ccc(Cl)cc1[N+](=O)[O-],nt,11µM,i,i,i
CC1(OC(=O)C2CCCC2)C(=O)C=C2C=C3CCCN3C=C2C1=O (stereo not given),i[10 µM],i[11.5 µM],nt,i[11.6 µM],i[11.6 µM]
